SMN2 splice up: qHTS Assay for Enhancers of SMN2 Splice Variant Expression. Potency, µM (doses to about 46.1 µM), for inactives: at the highest dose activity change, positive = activation, most hits filed as activators. HEK293 SMN2-luciferase splicing reporter, luminescence, 30-36 h. hit rate 2.8% among 210,000; further: % of control where 0% means no effect; nearly all actives have a fitted effect of over 55% in size
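HEK293 cells carry an SMN2 […]–luciferase reporter in which exon 7 inclusion puts luciferase in frame. Cells were plated 10-12 h before compound addition, then incubated 30-36 h at 37C. ONE-Glo luminescence was read; sodium butyrate at 4.5 mM final served as control.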
NPC1 prom act: qHTS Assay for NPC1 Promoter Activators | Huh7 NPC1 promoter luciferase reporter, 24 h | Potency, µM (highest dose often 9.22 µM), without a hit: top-dose activation, actives largely listed as activators | hit rate 2.4% among 320,000; further: % of control where 0% means no effect; nearly all actives have a fitted effect of over 60% in size
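Luminescence from an NPC1 promoter-driven luciferase reporter in stably transfected Huh7 cells was measured after 24 h compound treatment at 37 °C, followed by 10 min ambient incubation with luciferase detection reagent.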
ELG1 genotox: qHTS screen for small molecules that induce genotoxicity in human embryonic kidney (HEK293T) cells expressing luciferase-tagged ELG1 | HEK293T ELG1-luciferase reporter, luminescence, 16 h | Potency, µM (titrated, usually from 46 µM), without a hit: top-dose activity change, positive = activation, usual class: activators | hit rate 1.3% among 330,000; further: % of control where 0% means no effect; nearly all actives have a fitted effect of over 60% in size
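Cells (2,000/well) expressing the ELG1-luciferase fusion are dosed by pin tool and kept 16 hr at 37 °C, 5% CO2. Signal comes from ONE-Glo luciferase reagent after 30 min at room temperature.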
FLuc counter: qHTS profiling assay for firefly luciferase inhibitor/activator using purifed enzyme and Km concentrations of substrates (counterscreen for miR-21 project). AID 588342, 2011. Potency, µM (series often up to 57.5 µM), inactives show at the highest dose activity change, negative = inhibition, usual class: inhibitors. hit rate 6.9% among 360,000. Luciferin 4-monooxygenase (Photinus pyralis), P08659. purified FLuc, Km substrates, luminescence inhibition;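 further: plate controls were vehicle for no effect and reference inhibitor for full effect; nearly all actives have a fitted effect of over 55% in size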
Target sequence (P08659 whole entry, looked up): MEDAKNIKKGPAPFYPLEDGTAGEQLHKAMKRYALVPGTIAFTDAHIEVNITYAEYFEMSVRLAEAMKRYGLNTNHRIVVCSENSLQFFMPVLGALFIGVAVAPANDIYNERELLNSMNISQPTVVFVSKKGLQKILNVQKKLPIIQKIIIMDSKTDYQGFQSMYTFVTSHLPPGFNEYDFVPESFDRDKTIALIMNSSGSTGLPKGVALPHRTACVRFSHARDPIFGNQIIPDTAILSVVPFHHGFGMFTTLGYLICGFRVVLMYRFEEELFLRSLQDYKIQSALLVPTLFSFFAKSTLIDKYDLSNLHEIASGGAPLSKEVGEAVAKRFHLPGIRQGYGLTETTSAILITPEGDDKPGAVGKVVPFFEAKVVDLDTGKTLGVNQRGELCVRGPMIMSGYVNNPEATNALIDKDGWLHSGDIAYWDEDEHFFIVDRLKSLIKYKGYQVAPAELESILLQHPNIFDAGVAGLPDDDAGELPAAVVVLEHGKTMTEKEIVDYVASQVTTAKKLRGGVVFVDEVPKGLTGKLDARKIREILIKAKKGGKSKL
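Purified P. pyralis luciferase (10nM final) with 10uM D-luciferin and 10uM ATP (Km levels) in 50mM Tris acetate pH 7.5, 10mM Mg acetate, 0.01% Tween-20, 0.05% BSA; qHTS 6-point titration, ~60 µM downward; luminescence read.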
Rab9 prom act: qHTS Assay for Rab9 Promoter Activators; Huh7 Rab9 promoter-luciferase reporter, luminescence, 24 h; Potency, µM (titrated, usually from 9.22 µM), without a hit: at the highest dose activation, negative = inhibition, most hits filed as activators; hit rate 2.8% among 320,000; AID 485297, 2010; further: % of control where 0% means no effect; nearly all actives have a fitted effect of over 60% in size
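Stable Rab9-luc Huh7, 1500 cells/well, 2 h settle; cmpd in DMSO, 24 h, 37 °C/5% CO2; luciferase reagent 10 min RT; luminescence.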
KinaseGlo FLuc: Counterscreen for Luciferase (Kinase-Glo TM) Inhibition. Luciferin 4-monooxygenase (Photuris pensylvanica), Q27757. Kinase-Glo luciferase, ATP luminescence, 8 min. Potency, µM (highest dose often 38.3 µM), for inactives: top-dose activity change, negative = inhibition, usual class: inhibitors. hit rate 0.28% among 200,000. AID 1379, 2008; further: on the % scale 0 is the no-effect control and ±100 the full control effect; nearly all actives have a fitted effect of over 60% in size
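Light output from Kinase-Glo luciferase with luciferin and 10 uM ATP in 50 mM imidazole pH 7.2, KCl, MgCl2, Tween 20, BSA; compound pin-delivered, 8-min ambient incubation, then luminescence read.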
Active calls of the source: *; [ ] = remark or other dose. Rows were chosen to be rich in hits. Some 7.4% of all compounds tested hit in one or more screens of this group. The call rests on the fitted dose curve; in most records, active means well fitted curve in the direction sought with a large enough effect; inconclusive means small, poorly fitted or top-dose-only effect, or another doubt; inactive means no such curve, though single readings can be large; an effect the other way counts as inactive or inconclusive. Potency means the concentration at half of the fitted maximal effect.

Results for O=C(O)C[C@H](Cc1ccc2c(c1)OCO2)C(=O)O ?
SMN2 splice up: -24%[9.22 µM]; KinaseGlo FLuc: -4%[7.66 µM]

How did O=C(CN1C(=O)S/C(=C\c2cccc(Cl)c2)C1=O)NC1C=CS(=O)(=O)C1 (stereo not given) do in these assays?
NPC1 prom act: -15%; ELG1 genotox: 9%; FLuc counter: -2%; Rab9 prom act: 9%

How did CC1CCCCN1C(=O)COC(=O)c1n[nH]c2ccccc12 (stereo not given) do in these assays?
SMN2 splice up: 21%; NPC1 prom act: 30%; ELG1 genotox: 18µM*; FLuc counter: 15µM*; Rab9 prom act: inconclusive; KinaseGlo FLuc: -13%

What do the screens show for `Cc1cc(OCc2cc(C(=O)N(C)CCc3cnn(C)c3)no2)cc(C)c1Cl`?
NPC1 prom act: 2.8µM*; ELG1 genotox: inconclusive; FLuc counter: 8.5µM*; Rab9 prom act: 3.2µM*

How did Cc1cc(C(=O)COC(=O)c2nccnc2N)c(C)n1C do in these assays?
SMN2 splice up: 11µM*; NPC1 prom act: 3.2µM*; ELG1 genotox: 6.5µM*; FLuc counter: 9.5µM*; Rab9 prom act: 0.5µM*; KinaseGlo FLuc: -9%

Results for CCOc1ccc(N2CC(C(=O)NCCc3ccccc3)CC2=O)cc1 (stereo not given) ?
NPC1 prom act: 0%; ELG1 genotox: -3%; FLuc counter: 1%; Rab9 prom act: -5%

How did CC(=O)N1CCc2cc(N=NC3=C(O)CC(C)(C)CC3=O)ccc21 do in these assays?
SMN2 splice up: inconclusive; NPC1 prom act: 4µM*; ELG1 genotox: inconclusive; FLuc counter: 13µM*; Rab9 prom act: 1.6µM*; KinaseGlo FLuc: -4%

What do the screens show for `O=C(CSc1nnc2ccccn12)Nc1cccc(-c2nc3ccccc3s2)c1`?
SMN2 splice up: 14µM*; NPC1 prom act: 3.5µM*; ELG1 genotox: inconclusive; FLuc counter: -19%; Rab9 prom act: inconclusive; KinaseGlo FLuc: 0%

What do the screens show for `COC(=O)/C=c1/sc2nc3ccccc3n2c1=O`?
SMN2 splice up: inconclusive; NPC1 prom act: -4%; ELG1 genotox: -2%; FLuc counter: inconclusive; Rab9 prom act: 1%; KinaseGlo FLuc: -10%

What do the screens show for `O=C(Cc1ccc(Cl)cc1)Nc1ccc(N2CCN(C(=O)c3ccco3)CC2)cc1`?
SMN2 splice up: -5%; NPC1 prom act: -1%; ELG1 genotox: -8%; FLuc counter: 0%; Rab9 prom act: -9%; KinaseGlo FLuc: 4%

Results for O=C(NCc1ccc(Cl)cc1)C1CCN(S(=O)(=O)c2ccc3c(c2)CCCN3C(=O)C2CCC2)CC1 ?
FLuc counter: 0%

What do the screens show for `CCCn1c(O)c(N=Nc2ccc3ccccc3n2)c2ccccc21`?
SMN2 splice up: inconclusive; NPC1 prom act: 1µM*; ELG1 genotox: inconclusive; FLuc counter: 8.5µM*; Rab9 prom act: 0.71µM*; KinaseGlo FLuc: -5%

How did O=C(Cn1c(=O)n(-c2ccc(F)cc2)c(=O)c2sc3ccccc3c21)N1CCCC1 do in these assays?
SMN2 splice up: 0%; FLuc counter: 3%

How did Cc1cc(NC(=O)CSc2ncnc3c2cnn3-c2ccccc2)no1 do in these assays?
SMN2 splice up: -16%; NPC1 prom act: -6%; ELG1 genotox: -11%; FLuc counter: -4%; Rab9 prom act: -3%; KinaseGlo FLuc: -1%

What do the screens show for `COc1ccc(NC(=O)Nc2cc(C(=O)NCc3ccc(C)cc3)ccc2N2CCCC2)cc1`?
FLuc counter: 2%

Results for CC(=O)Nc1ccc(NC(=O)c2ccc(-n3c(C)ccc3C)cc2)cc1 ?
NPC1 prom act: -5%; ELG1 genotox: inconclusive; FLuc counter: 21µM*; Rab9 prom act: -4%; KinaseGlo FLuc: 6%

What do the screens show for `CSc1cccc(N2C(=O)N(CC(=O)NCc3ccccc3Cl)c3ccccc3S2(=O)=O)c1`?
FLuc counter: -1%

Results for Nc1ccc(CCc2nc3ccccc3o2)cc1 ?
SMN2 splice up: 13µM*; NPC1 prom act: 2.5µM*; ELG1 genotox: 2.9µM*; FLuc counter: 2.7µM*; Rab9 prom act: 1.6µM*; KinaseGlo FLuc: -1%

What do the screens show for `Cc1nn(-c2ccccc2)c(N)c1N=Nc1ccccc1`?
SMN2 splice up: 13µM*; NPC1 prom act: 2.8µM*; ELG1 genotox: inconclusive; FLuc counter: 6.7µM*; Rab9 prom act: 2µM*; KinaseGlo FLuc: -1%

How did CCc1ccc(-n2c(=O)c3c4c(sc3n(CC(=O)c3ccc(Br)cc3)c2=O)CCC4)cc1 do in these assays?
SMN2 splice up: 2%; FLuc counter: -11%

What do the screens show for `C/C(CC(=O)Nc1ccc([N+](=O)[O-])cc1)=N\NC(=O)c1ccccc1O`?
NPC1 prom act: 2%; ELG1 genotox: -1%; FLuc counter: 12µM*; Rab9 prom act: -2%

Results for COc1ccc(N2C(=O)c3ccccc3NC23CCC(C)CC3)cc1 (stereo not given) ?
SMN2 splice up: 10µM*; NPC1 prom act: 2.5µM*; ELG1 genotox: inconclusive; FLuc counter: inconclusive; Rab9 prom act: 2.2µM*; KinaseGlo FLuc: -4%

How did NCC1OC(O[C@H]2[C@H](O)[C@@H](OC3C(O)C(N)CC(N)C3OC3OC(CO)C(O)C(O)C3N)O[C@@H]2CO)C(N)C(O)C1O (stereo not given in full) do in these assays?
NPC1 prom act: -6%[46.1 µM]; Rab9 prom act: -16%[46.1 µM]

What do the screens show for `Cc1noc(NS(=O)(=O)c2ccc(N/C=C/C(=O)c3ccc4c(c3)OCO4)cc2)c1C`?
SMN2 splice up: 5%; NPC1 prom act: 17%; ELG1 genotox: 12%; FLuc counter: 11µM*; Rab9 prom act: 5%; KinaseGlo FLuc: 1%

Results for O=C(c1ccccc1)c1nnc(-c2ccncc2)o1 ?
SMN2 splice up: 5%; NPC1 prom act: -3%; ELG1 genotox: 1%; FLuc counter: 9.5µM*; Rab9 prom act: 2%; KinaseGlo FLuc: inconclusive

How did COc1cccc(CNC(=O)c2cc3oc4ccccc4c3n2C)c1OC do in these assays?
SMN2 splice up: 16µM*; NPC1 prom act: 0%; ELG1 genotox: 7%; FLuc counter: inconclusive; Rab9 prom act: 7%; KinaseGlo FLuc: -5%

What do the screens show for `C(=N\NCc1ccccc1)/c1ccc2ncccc2c1`?
NPC1 prom act: 1.1µM*; ELG1 genotox: 2.6µM*; FLuc counter: 4.3µM*; Rab9 prom act: 1.6µM*

Results for CC(C)(C)NC(=O)c1cccc(NC(=O)CSc2ccccc2)c1 ?
SMN2 splice up: -3%; NPC1 prom act: 1%; ELG1 genotox: -4%; FLuc counter: 15µM*; Rab9 prom act: 3%; KinaseGlo FLuc: -6%

What do the screens show for `c1coc(C2Nc3cccc4cccc(c34)N2)c1`?
SMN2 splice up: 17%; NPC1 prom act: 8%; ELG1 genotox: -3%; FLuc counter: 27µM*; Rab9 prom act: 18%; KinaseGlo FLuc: -8%

What do the screens show for `CCCCOc1ccc(C(=O)N/C(=C/C=C/c2ccccc2)C(=O)O)cc1`?
SMN2 splice up: 5%; NPC1 prom act: 0%; ELG1 genotox: 4%; FLuc counter: 15µM*; Rab9 prom act: -2%; KinaseGlo FLuc: 2%

Screening results as filed in PubChem.
